Test results from paper PMC7862700, “An all-to-all approach to the identification of sequence-specific readers for epigenetic DNA modifications on cytosine”.

Columns and labels:
Experiment in all cases: DAPPL (digital affinity profiling via proximity ligation, sequencing); 10 mM Tris-HCl pH 7.5, 50 mM NaCl, 1 mM DTT, 4% glycerol, room temperature, 30 min; GST-TFs on glutathione beads, 16-mer random dsDNA library, 0.1% formaldehyde crosslink after washing; high values mean tight binding
Details in all cases: protein: recombinant; tags: N-terminal GST; dsDNA, one strand shown
[1] = target: T1, ELK1 (Homo sapiens, UniProt P19419 1-428)
T1 sequence: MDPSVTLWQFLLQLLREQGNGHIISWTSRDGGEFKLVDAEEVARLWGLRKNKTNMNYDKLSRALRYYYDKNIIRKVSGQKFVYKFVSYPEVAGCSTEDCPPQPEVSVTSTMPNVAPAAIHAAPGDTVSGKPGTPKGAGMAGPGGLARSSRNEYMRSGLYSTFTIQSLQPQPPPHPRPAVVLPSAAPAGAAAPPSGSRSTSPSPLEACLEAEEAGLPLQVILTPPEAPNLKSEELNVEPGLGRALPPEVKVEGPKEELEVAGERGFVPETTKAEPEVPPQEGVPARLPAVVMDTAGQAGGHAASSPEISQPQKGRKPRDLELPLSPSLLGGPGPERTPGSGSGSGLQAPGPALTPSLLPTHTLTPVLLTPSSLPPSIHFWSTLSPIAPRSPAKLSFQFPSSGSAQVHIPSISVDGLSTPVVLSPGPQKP
Summary of the method: (§1)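 Pools were built from human transcription factors expressed in yeast as GST fusions, captured on glutathione beads and DNA-barcoded, along with a tag-only sample. Incubation with 200 nmole of a 16-mer random double-stranded DNA library lasted 30 min at room temperature in Tris/NaCl/DTT/glycerol buffer, and was followed by washing, 0.1% formaldehyde crosslinking, proximity ligation, PCR amplification and Illumina NextSeq500 sequencing. Binding signal is the quotient of each hexamer's read frequency for a factor and its frequency for the tag-only sample.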

[2] = target: T2, GABPA (Homo sapiens, UniProt Q06546 1-454)
T2 sequence: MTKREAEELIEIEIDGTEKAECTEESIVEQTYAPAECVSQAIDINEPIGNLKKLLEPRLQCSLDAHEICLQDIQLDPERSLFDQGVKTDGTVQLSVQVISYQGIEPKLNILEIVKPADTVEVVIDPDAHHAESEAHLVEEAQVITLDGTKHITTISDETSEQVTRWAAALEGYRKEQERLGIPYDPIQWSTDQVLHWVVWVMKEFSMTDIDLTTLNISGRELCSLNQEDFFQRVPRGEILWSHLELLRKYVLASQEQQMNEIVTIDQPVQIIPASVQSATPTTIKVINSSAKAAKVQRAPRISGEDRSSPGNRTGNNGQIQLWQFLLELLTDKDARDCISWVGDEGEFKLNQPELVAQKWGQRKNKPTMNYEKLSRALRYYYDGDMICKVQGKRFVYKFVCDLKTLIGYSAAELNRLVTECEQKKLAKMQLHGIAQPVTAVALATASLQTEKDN
Summary of the method: as §1

[3] = target: ELF1 (Homo sapiens, UniProt P32519 1-619)
Summary of the method: as §1

[4] = target: T3, EHF (Homo sapiens, UniProt Q9NZC4 1-300)
T3 sequence: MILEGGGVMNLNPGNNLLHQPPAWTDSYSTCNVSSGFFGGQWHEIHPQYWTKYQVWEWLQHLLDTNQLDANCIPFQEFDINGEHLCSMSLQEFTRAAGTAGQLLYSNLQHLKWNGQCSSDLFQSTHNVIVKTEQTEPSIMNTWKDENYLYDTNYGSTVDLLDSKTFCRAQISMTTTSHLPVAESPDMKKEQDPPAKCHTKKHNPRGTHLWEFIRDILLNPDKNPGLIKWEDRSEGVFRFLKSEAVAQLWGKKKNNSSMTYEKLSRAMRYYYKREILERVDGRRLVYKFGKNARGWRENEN
Summary of the method: as §1

[5] = target: SPI1 (Homo sapiens, UniProt P17947 1-270)
Summary of the method: as §1

[6] = target: SPIB (Homo sapiens, UniProt Q01892 1-262)
Summary of the method: as §1

[7] = target: T4, FEV (Homo sapiens, UniProt Q99581 1-238)
T4 sequence: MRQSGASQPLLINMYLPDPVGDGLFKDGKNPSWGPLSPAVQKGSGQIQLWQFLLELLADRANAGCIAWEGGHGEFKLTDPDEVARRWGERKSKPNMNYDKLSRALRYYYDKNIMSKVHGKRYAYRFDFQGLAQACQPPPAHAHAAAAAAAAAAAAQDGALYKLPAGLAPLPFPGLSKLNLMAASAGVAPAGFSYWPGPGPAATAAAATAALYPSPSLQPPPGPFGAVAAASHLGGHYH
Summary of the method: as §1

[8] = target: ETV5 (Homo sapiens, UniProt P41161 1-510)
Summary of the method: as §1

[9] = target: T5, ELK4 (Homo sapiens, UniProt P28324-2 1-405)
T5 sequence: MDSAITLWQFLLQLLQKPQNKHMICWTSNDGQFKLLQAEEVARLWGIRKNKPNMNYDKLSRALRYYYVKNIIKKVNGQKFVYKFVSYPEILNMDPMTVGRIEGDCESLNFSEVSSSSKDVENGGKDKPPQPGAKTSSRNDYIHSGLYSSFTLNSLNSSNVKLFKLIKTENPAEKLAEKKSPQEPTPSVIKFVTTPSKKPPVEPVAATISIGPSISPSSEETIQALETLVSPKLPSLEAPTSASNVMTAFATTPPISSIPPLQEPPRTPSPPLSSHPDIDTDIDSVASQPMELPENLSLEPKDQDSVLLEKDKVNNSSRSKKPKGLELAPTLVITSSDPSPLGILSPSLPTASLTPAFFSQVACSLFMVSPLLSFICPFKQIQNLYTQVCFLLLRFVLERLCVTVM
Summary of the method: as §1

[10] = target: T6, ELF3 (Homo sapiens, UniProt P78545 1-371)
T6 sequence: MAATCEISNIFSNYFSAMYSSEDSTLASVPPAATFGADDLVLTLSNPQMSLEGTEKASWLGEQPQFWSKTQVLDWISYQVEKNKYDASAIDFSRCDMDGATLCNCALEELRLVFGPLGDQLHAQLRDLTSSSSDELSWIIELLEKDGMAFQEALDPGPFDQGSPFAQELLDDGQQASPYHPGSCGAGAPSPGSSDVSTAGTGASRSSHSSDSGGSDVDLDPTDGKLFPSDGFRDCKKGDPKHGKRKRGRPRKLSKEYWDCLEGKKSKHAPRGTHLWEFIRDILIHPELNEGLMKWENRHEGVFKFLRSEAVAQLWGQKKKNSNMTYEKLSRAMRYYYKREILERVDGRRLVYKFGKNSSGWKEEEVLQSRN
Summary of the method: as §1

[11] = target: ETV1 (Homo sapiens, UniProt P50549 1-477)
Summary of the method: as §1

[12] = target: T7, SPDEF (Homo sapiens, UniProt O95238 1-335)
T7 sequence: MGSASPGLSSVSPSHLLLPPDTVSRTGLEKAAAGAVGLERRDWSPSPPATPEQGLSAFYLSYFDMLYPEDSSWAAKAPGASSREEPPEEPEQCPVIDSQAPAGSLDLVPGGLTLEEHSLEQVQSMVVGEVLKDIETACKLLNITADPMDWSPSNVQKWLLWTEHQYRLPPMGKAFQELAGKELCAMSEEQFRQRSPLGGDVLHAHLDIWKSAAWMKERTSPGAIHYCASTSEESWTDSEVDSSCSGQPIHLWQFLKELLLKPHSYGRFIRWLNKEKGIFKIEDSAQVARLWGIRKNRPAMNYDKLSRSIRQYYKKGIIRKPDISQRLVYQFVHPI
Summary of the method: as §1

[13] = target: T8, ETV7 (Homo sapiens, UniProt Q9Y603 1-341)
T8 sequence: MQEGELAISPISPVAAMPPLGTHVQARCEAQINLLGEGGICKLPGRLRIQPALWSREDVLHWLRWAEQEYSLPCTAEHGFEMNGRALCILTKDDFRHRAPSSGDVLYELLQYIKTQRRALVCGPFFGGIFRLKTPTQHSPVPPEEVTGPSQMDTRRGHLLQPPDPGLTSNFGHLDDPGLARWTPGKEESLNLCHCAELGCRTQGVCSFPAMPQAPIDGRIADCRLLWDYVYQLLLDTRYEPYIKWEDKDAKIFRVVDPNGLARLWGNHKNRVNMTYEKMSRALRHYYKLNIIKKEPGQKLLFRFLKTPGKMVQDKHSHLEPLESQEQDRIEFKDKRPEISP
Summary of the method: as §1

[14] = target: T9, ETV3 (Homo sapiens, UniProt P41162-2 1-143)
T9 sequence: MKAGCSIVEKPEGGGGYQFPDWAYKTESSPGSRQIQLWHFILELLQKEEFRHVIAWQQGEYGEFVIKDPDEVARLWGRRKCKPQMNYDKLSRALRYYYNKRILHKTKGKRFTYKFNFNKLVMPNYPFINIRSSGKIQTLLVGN
Summary of the method: as §1

[15] = target: ETV6 (Homo sapiens, UniProt P41212 1-452)
Summary of the method: as §1

Chain of ELF1 (P32519 whole entry): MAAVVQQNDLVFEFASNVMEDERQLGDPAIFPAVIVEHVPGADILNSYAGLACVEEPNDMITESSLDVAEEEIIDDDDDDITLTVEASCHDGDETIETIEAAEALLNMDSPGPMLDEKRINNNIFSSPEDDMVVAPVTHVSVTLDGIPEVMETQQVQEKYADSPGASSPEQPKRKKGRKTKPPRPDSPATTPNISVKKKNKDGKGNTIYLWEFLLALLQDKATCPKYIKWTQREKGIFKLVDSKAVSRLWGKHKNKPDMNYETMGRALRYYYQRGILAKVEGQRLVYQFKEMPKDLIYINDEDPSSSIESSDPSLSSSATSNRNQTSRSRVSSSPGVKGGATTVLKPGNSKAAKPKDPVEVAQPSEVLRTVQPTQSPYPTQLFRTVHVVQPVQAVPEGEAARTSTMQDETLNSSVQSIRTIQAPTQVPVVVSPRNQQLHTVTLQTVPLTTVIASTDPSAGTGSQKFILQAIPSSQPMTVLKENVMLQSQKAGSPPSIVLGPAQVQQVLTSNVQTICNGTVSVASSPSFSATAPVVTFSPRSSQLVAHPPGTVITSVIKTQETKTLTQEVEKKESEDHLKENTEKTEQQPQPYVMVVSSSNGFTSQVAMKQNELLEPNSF
Chain of ETV1 (P50549 whole entry): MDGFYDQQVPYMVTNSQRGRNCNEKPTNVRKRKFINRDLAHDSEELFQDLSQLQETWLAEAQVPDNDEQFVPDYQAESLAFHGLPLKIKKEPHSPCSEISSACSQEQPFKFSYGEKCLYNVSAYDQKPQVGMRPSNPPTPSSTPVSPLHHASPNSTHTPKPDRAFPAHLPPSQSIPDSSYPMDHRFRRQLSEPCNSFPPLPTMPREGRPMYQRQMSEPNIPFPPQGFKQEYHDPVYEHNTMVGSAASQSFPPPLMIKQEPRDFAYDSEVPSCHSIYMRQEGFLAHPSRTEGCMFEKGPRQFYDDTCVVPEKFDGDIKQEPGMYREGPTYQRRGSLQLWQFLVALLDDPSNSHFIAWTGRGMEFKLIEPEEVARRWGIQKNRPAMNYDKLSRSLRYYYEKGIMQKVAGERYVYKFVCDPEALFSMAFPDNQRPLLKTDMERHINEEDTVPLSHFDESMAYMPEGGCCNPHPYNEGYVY
Chain of ETV5 (P41161 whole entry): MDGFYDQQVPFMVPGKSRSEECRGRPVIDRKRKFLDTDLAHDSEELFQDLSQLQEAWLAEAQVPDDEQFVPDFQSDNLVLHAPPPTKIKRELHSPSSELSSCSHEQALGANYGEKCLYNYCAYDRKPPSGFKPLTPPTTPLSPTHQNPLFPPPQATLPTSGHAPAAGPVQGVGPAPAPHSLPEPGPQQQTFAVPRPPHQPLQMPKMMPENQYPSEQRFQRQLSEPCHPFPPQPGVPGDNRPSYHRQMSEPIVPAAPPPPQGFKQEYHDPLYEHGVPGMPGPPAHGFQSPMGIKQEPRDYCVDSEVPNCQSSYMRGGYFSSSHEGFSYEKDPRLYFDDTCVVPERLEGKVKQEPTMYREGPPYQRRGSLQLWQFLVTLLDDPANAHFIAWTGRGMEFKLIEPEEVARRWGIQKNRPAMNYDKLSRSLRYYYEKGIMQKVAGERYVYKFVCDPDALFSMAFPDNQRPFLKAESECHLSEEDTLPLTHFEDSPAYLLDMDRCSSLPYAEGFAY
Chain of SPIB (Q01892 whole entry): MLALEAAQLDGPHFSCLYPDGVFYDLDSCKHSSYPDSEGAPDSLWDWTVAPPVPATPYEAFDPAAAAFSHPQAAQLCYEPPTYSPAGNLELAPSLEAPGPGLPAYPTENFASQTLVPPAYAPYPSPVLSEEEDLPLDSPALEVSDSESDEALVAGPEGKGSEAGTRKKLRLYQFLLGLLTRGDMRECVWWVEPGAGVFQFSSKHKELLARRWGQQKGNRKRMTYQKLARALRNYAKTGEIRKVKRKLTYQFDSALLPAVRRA
Chain of ETV6 (P41212 whole entry): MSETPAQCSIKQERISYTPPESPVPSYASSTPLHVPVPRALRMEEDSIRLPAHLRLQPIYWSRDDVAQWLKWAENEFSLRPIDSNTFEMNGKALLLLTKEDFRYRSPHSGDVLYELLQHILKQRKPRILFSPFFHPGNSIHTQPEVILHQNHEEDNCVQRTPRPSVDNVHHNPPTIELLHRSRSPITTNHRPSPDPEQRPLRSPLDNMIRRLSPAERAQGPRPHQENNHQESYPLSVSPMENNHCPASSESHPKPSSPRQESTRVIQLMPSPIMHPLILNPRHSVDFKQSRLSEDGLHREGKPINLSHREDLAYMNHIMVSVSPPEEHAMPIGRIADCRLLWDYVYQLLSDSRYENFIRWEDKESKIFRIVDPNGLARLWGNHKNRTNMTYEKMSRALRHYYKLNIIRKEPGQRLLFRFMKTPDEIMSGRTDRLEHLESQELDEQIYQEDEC

TCGTCC was tested, and the binding signal [1] was 1.1 fold enrichment (6-mer frequency, TF over GST control), the binding signal [2] was 1.05 fold enrichment (6-mer frequency, TF over GST control) and the binding signal [3] was 1.03 fold enrichment (6-mer frequency, TF over GST control). The binding signal [4] was 1 fold enrichment (6-mer frequency, TF over GST control), the binding signal [5] was 1.03 fold enrichment (6-mer frequency, TF over GST control) and the binding signal [6] was 1.06 fold enrichment (6-mer frequency, TF over GST control). The binding signal [7] was 1 fold enrichment (6-mer frequency, TF over GST control), the binding signal [8] was 1.01 fold enrichment (6-mer frequency, TF over GST control) and the binding signal [9] was 1.15 fold enrichment (6-mer frequency, TF over GST control). For the same sequence, the binding signal [10] was 1.08 fold enrichment (6-mer frequency, TF over GST control), the binding signal [11] was 1.06 fold enrichment (6-mer frequency, TF over GST control) and the binding signal [12] was 1.08 fold enrichment (6-mer frequency, TF over GST control). The binding signal [13] was 1.08 fold enrichment (6-mer frequency, TF over GST control), the binding signal [14] was 1.04 fold enrichment (6-mer frequency, TF over GST control) and the binding signal [15] was 1.08 fold enrichment (6-mer frequency, TF over GST control).
